Among all 420,000 compounds or so, about 64,000 (15%) were called active. About 27% were inconclusive and are not listed. The call rests on the fitted dose curve; in most records, active means well fitted inhibition curve with a large enough effect; inconclusive means small, poorly fitted or top-dose-only effect; inactive means flat fitted curve, though single readings scatter. Only a sample is shown.
On the % scale 0 is the no-effect control and ±100 the full control effect; potency means the concentration at half of the fitted maximal effect.

This assay is described as follows: qHTS for Inhibitors of human tyrosyl-DNA phosphodiesterase 1 (TDP1): qHTS in cells in absence of CPT. Further: nearly all actives have a fitted effect of over 55% in size. To be noted: DT40 Tdp1-/- hTDP1 cells, no CPT, ATP luminescence, 48 h; activity change, negative = growth inhibition: at 46.2 µM (top of the series). The gist of the method:
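Chicken DT40 Tdp1-/- cells complemented with human TDP1, screened without camptothecin (DMSO vehicle only), 400 cells/well. Compounds pin-transferred, cells incubated at 37 °C for at least 48 hr. Growth read as ATP-dependent luminescence (CellTiter-Glo, 30 min at RT).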
A general note: qHTS replaces the single test concentration by a dilution series.
For `CCOC(=O)C1=C(c2ccc(OC)cc2)C(=O)c2ccccc2C1=O`, the Potency is 1.46 µM (active).
Take `O=C(Cn1c(=O)nc(-c2ccccc2)c2cc(Cl)ccc21)NCc1ccc(Cl)cc1`: the Potency was 23.1 µM (active).
For `Cc1ccc(S(=O)(=O)N2CCc3cc(C(=O)Nc4ccc(Cl)cc4C)ccc32)cc1`, the “activity change, negative = growth inhibition” value was -2.76% (inactive).
On the same count and under the same terms, under `Cc1ccc(NS(=O)(=O)c2c(C)[nH]c(C)c2C(=O)N2CCCCC2)c(C)c1` stands -17.5% (inactive).
With `O=C(CSc1ncnc2c1nnn2Cc1ccc(F)cc1)NC1CCCC1`, the “activity change, negative = growth inhibition” value is 1.56% (inactive).
On to `N#Cc1c(NC(=O)CCCl)sc2c1CCCCC2`, for which the Potency was 18.4 µM (active).
Regarding `O=C(CNC(c1ccccc1)c1ccccc1)Nc1ccc(F)cc1`, the “activity change, negative = growth inhibition” value was -23.5% (inactive).
Still for that read-out and setting: under `Cc1ccc(/C=N/NC(=O)CN2CCN(Cc3ccccc3)CC2)s1` stands -20.3% (inactive); under `COc1cc([N+](=O)[O-])ccc1NC(=O)CN1CCCC1`, 1.19% (inactive); under `CC(C)c1nnc(NC(=O)C2CC(=O)N(CCc3ccc(F)cc3)C2)s1` (stereo unspecified), -1.1% (inactive).
For the compound `O=C(c1ncn2c1c(=O)[nH]c1ccccc12)N1CCc2ccccc2C1`, the “activity change, negative = growth inhibition” value is -20.7% (inactive).
Same read-out and setting: for `CC(C)N1C(=O)C2C(C(=O)NC3CCCCC3)C3C=CC2(O3)C1C(=O)NC1CCCC1` (stereo unspecified) the value was -1.95% (inactive); for `Cc1ccc(S(=O)(=O)Nc2nc3ccccc3s2)cc1[N+](=O)[O-]`, -10.3% (inactive); for `CCc1ccc(CN2C(=O)c3ccccc3C2C(=O)NCC2CCCO2)cc1` (stereo unspecified), 8.07% (inactive).
Still for that read-out and setting: for `Cc1ccc(C)c(N(CC(=O)NCc2ccco2)C(=O)CCC(=O)Nc2ccccn2)c1` the value was -29.9% (inactive).
`C#CCOCCOCCOCCNc1nc(N2CCN(C(=O)[C@H](CCCCN)n3cc(CCC(=O)O)nn3)CC2)nc(N2CCN(C(=O)[C@H](CCCCN)n3cc(CC(C)O)nn3)CC2)n1` (stereo partly specified): the “activity change, negative = growth inhibition” value was -2.49% (inactive).
As for `COc1ccc(CCNC(=O)CCC(=O)NC2CCCCC2)cc1OC`, the “activity change, negative = growth inhibition” value is -5.05% (inactive).
On to `O=C(Nc1cccn(Cc2c(Cl)cccc2Cl)c1=O)c1ccc(Cl)cc1`, for which the “activity change, negative = growth inhibition” value is -16.9% (inactive).
The same measure, in the same setting: under `Cc1sc2nc(CC(N)=O)[nH]c(=O)c2c1-c1ccccc1` stands 1.96% (inactive); under `CSCCC(NC(=O)COc1ccccc1)C(=O)Nc1ccc(C)cc1` (stereo unspecified), -28.3% (inactive).
On the same count and under the same terms, under `S=C(Nc1ccc2c(c1)OCO2)N1CCCC1` stands 5.97% (inactive).
Turning to `COc1ccc(C(=O)C2CCCN(C(=O)c3ccc(OC)o3)C2)c(C)c1` (stereo unspecified), the Potency is 16.4 µM (active).
Turning to `CCN(CC)C(=O)C(=O)c1cn(CC(=O)NCc2ccc3c(c2)OCO3)c2ccccc12`, the “activity change, negative = growth inhibition” value was -6.26% (inactive).
In the case of `Cc1ccc(S(=O)(=O)N2C[C@@H]3CCCC[C@@H]3[C@@H](C)[C@H]2c2cn(Cc3ccccc3)c3ccc(F)cc23)cc1`, the Potency is 6.51 µM (active).
`c1ccc2c(C[n+]3csc4ccccc43)cccc2c1`: the Potency was 0.82 µM (active).
With `Cc1cc(N/N=C\c2ccc(Br)cc2)nc(-n2nc(C)cc2C)n1`, the Potency is 2.91 µM (active).
In the case of `Cc1ccc(NC(=O)Nc2sc3nc4n(c(=O)c3c2C)CCC(C)CC4)c(Cl)c1` (stereo unspecified), the Potency was 11.6 µM (active).
`Cc1ccc(C(=O)NNC(=O)C(C)Oc2ccc3ccccc3c2)o1` (stereo unspecified): the “activity change, negative = growth inhibition” value is -21.3% (inactive).
The same measure, in the same setting: for `O=C(NC(Cc1c[nH]c2ccccc12)C(=O)O)/C(=C/c1ccco1)NC(=O)c1ccccc1` (stereo unspecified) the value was -0.131% (inactive); for `COc1ccc(NC(=O)Cn2c(=O)n(Cc3ccco3)c(=O)c3ccccc32)cc1`, -3.08% (inactive); for `C#CCO[C@@H]1C[C@H](n2cnc3c(=O)[nH]c(NC(=O)C(C)C)nc32)O[C@@H]1CO`, 3.17% (inactive).
On to `Cc1ccc(F)cc1NC(=O)c1ccc2c(c1)OCO2`, for which the “activity change, negative = growth inhibition” value is -16.7% (inactive).
The same measure, in the same setting: for `COc1ccc2c(Cl)c(-c3nnco3)sc2c1` the value was -8.82% (inactive); for `O=C(Nc1ccc(Br)cn1)c1ccc([N+](=O)[O-])cc1Cl`, -27.6% (inactive).
`CN(C)c1ccc(/C=C/c2sc3ccccc3[n+]2C)cc1`: the Potency was 0.141 µM (active).
For `COc1ccc(-n2c(C)cc(C(=O)CN3C(=O)NC4(CCc5ccccc54)C3=O)c2C)cc1` (stereo unspecified), the Potency is 18.4 µM (active).
For `Cc1ccc(OCC(=O)N2CCN(C(=O)c3cccnc3)CC2)cc1`, the “activity change, negative = growth inhibition” value was -10.2% (inactive).
In the case of `O=C(NCCc1ccc2c(c1)OCCO2)c1cc2ccccc2o1`, the Potency was 20.6 µM (active).
On to `CN1CCN(c2ccc(S(=O)(=O)Nc3ccccc3)cc2[N+](=O)[O-])CC1`, for which the Potency was 9.2 µM (active).
Consider `O=C1CN(C(=O)COC(=O)c2cnc(Cl)c(Cl)c2)c2ccccc2N1`, for which the “activity change, negative = growth inhibition” value was -4.12% (inactive).
Still for that read-out and setting: for `COc1ccc(CNC(=O)CN(Cc2ccccc2Cl)C(=O)c2csnn2)cc1` the value was -19.7% (inactive); for `COCCN(CCOC)S(=O)(=O)NC[C@H]1O[C@@H](n2cnc3c(N)ncnc32)[C@H](O)[C@@H]1O`, -1.26% (inactive).
On the same count and under the same terms, for `CCCCCCCCCCCC(=O)O[C@H](CC(=O)O)C[N+](C)(C)C` the value was -7.19% (inactive).
On the same count and under the same terms, under `Clc1cc(NC2CCCCC2)ncn1` stands -1.91% (inactive).
`Cn1c(SCC(=O)c2ccc(F)cc2)nnc1-c1ccccn1`: the “activity change, negative = growth inhibition” value was -24.7% (inactive).
The same measure, in the same setting: under `CCOc1ccc(NS(=O)(=O)c2ccc(Cl)c(C(=O)N(C)Cc3cccnc3)c2)cc1` stands -32.2% (inactive); under `COc1ccc(-n2c(-c3ccc(Cl)cc3)n[nH]c2=S)c(OC)c1`, -3.08% (inactive); under `O=C(NCc1cccc(Cl)c1)C1CCN(c2nnc(N3CCCC3=O)s2)CC1`, 1.66% (inactive).
In the case of `CCOc1cc(C(=O)Nc2ncccn2)cc(OCC)c1OCC`, the “activity change, negative = growth inhibition” value is 0.439% (inactive).
As for `CCOc1ccc(S(=O)(=O)NCCCn2ccnc2)cc1NC(C)=O`, the “activity change, negative = growth inhibition” value was -20.8% (inactive).
Take `CCN(CC)S(=O)(=O)c1ccc(N(C)CCc2ccc(OC)c(OC)c2)nc1`: the Potency was 20.6 µM (active).

(Values after PubChem BioAssay AID686978 (National Center for Advancing Translational Sciences (NCATS), 2013).)
